Measurements taken from ChEMBL document CHEMBL4513146, “CO-ADD screening of Karazin Kharkiv National University (Ukraine) compounds”.
Entries with a potency or affinity are not part of this list.

Legend:
Staphylococcus aureus = conditions: Concentration 32 ug.mL-1;; ASSAY_TEST Inhibition of Bacterial Growth; detection method Absorption (OD600); MEDIA CAMHB; plate type 384well; NBS; CORNING #3640; time 18 hr
Escherichia coli = conditions: Concentration 32 ug.mL-1;; ASSAY_TEST Inhibition of Bacterial Growth; detection method Absorption (OD600); MEDIA CAMHB; plate type 384well; NBS; CORNING #3640; time 18 hr

Compound | Inhibition (Staphylococcus aureus) | Inhibition (Escherichia coli)
O=C(Cn1nc2c3cc(-c4ccc(Cl)cc4)nn3ccn2c1=O)Nc1ccc2c(c1)OCCO2 | -0.49% | -1.57%
CCCCOc1ccc(-c2cc3c4nnc(SCC(=O)N(C)c5ccc(F)cc5)n4ccn3n2)cc1 | -20.91% | -5.6%
COc1ccc(C)cc1NC(=O)Cn1nc2c3cc(-c4ccc(Cl)cc4)nn3ccn2c1=O | 8.09% | 3.41%
COc1cccc(Oc2nccn3c(=O)n(CC(=O)NCc4cccs4)nc23)c1 | 7.35% | -2.75%
Cc1cc2nn(CC(=O)Nc3cc(F)ccc3C)c(=O)n2c(Nc2ccc(F)cc2)n1 | 4.25% | -5.18%
COc1ccc(-c2cc3c4nnc(SCC(=O)Nc5ccccc5C(F)(F)F)n4ccn3n2)cc1 | -10.53% | 1.87%
COc1cc(NC(=O)C(C)Sc2nnc3c(=O)n(-c4cccc(OC)c4)ccn23)cc(OC)c1 (stereo not given) | -2.41% | -14.15%
O=c1n(Cc2nc(-c3ccc4c(c3)OCO4)no2)nc2ccc(-c3ccccc3)nn12 | -9.1% | -9.98%
O=S(=O)(c1ccc2nncn2c1)N(Cc1cccc(F)c1)c1cc(F)cc(F)c1 | 0.07% | -4.91%
Cc1cccc(NC(=O)Cn2nc3ccc(-c4ccc(Cl)cc4)nn3c2=O)c1C | 5.25% | -5.96%
CC(C)NC(=O)CSc1nnc2c(=O)n(Cc3ccc(F)cc3)ccn12 | -0.55% | -7.51%
CSc1cccc(NC(=O)Cn2nc3c(N4CCCC4)nccn3c2=O)c1 | -20.72% | -10.95%
Cc1ccc(NC(=O)Cn2nc3cc(C)nc(Nc4ccc(F)cc4)n3c2=O)cc1 | 6.17% | -2.28%
CCOC(=O)c1ccccc1NC(=O)Cn1nc2c3sc(N4CCCC4)nc3ncn2c1=O | 11.36% | -3.52%
Cc1ccc(-c2cc3c4nnc(CCC(=O)NCc5ccc(C(F)(F)F)cc5)n4ccn3n2)cc1C | 3.78% | -2.88%
O=C(CCc1nnc2c3cc(-c4ccc(Cl)cc4)nn3ccn12)N1CCN(c2ccccn2)CC1 | 5.65% | -0.84%
CCOC(=O)c1cccc(NC(=O)CSc2nc3ccccc3n3c(C(C)C)nnc23)c1 | 7.87% | -1.12%
Cc1ccc(NC(=O)CSc2nc3ccccc3n3c(C(C)C)nnc23)cc1Cl | -8.33% | -6.42%
COc1ccc(NC(=O)Cn2nc3c(SC4CCCCC4)nccn3c2=O)cc1Cl | -11.83% | -6.21%
COc1ccc(NC(=O)C(C)Sc2nnc3c(=O)n(-c4ccc(C)c(C)c4)ccn23)cc1 (stereo not given) | 7% | -4.16%
Cc1ccc(NC(=O)Cn2nc3ccc(SC(C)(C)C)nn3c2=O)c(C)c1 | 13% | -1.14%
Cc1ccc(Oc2nc3ccccc3n3c(=O)n(CC(=O)Nc4ccc5c(c4)OCO5)nc23)cc1 | 1.4% | -7.69%
Cc1ccc(-c2ccc3nn(Cc4ccc(Cl)cc4)c(=O)n3n2)cc1C | -1.51% | -5.81%
COc1cccc(CN(c2ccc(F)c(F)c2)S(=O)(=O)c2cccn3c(C)nnc23)c1 | 17.08% | 2.94%

Compound | Inhibition (Staphylococcus aureus) | Inhibition (Escherichia coli)
CCCCOc1ccc(-c2cc3c4nnc(SCC(=O)Nc5ccc(C)c(C)c5)n4ccn3n2)cc1 | 10.66% | -4.59%
COC(=O)c1ccc(CN(c2ccc(Cl)cc2)S(=O)(=O)c2ccc3nncn3c2)o1 | 10.93% | -7.28%
O=C(Cn1nc2n(Cc3ccccc3)c(=O)c3ccccc3n2c1=O)Nc1ccc2c(c1)OCO2 | -3.15% | 1.74%
CSc1ccc(CNC(=O)Cn2nc3c(Oc4ccccc4)nccn3c2=O)cc1 | 10.07% | 1.2%
COc1cc(OC)c(NC(=O)Cn2nc3c(Sc4ccc(C)cc4C)nccn3c2=O)cc1Cl | -8.98% | -14.71%
COc1cccc(CNC(=O)CCc2nnc3ccc(-c4ccc(C)cc4)nn23)c1 | 16.4% | -0.37%
COc1ccc(CNC(=O)Cn2nc3c(Sc4ccc(C)cc4C)nccn3c2=O)cc1 | 6.57% | -1.79%
Cc1nnc2ccc(S(=O)(=O)N(Cc3cc(F)cc(F)c3)c3ccccc3)cn12 | 12.61% | -1.77%
Cc1cc(C)c(NC(=O)Cn2c(=O)c3nnc(C(C)C)n3c3ccccc32)c(C)c1 | 15.71% | 3.04%
CCOc1ccc(N(Cc2ccccc2)S(=O)(=O)c2ccc3nncn3c2)cc1 | -0.89% | -1.41%
COC(=O)c1ccc(NC(=O)Cn2nc3c(Oc4ccccc4C)nccn3c2=O)cc1 | -13.52% | 1.22%
CC(C)c1nnc2c(SCC(=O)Nc3ccc(C#N)cc3)nc3ccccc3n12 | 2.21% | 1.03%
Cc1ccc(CNC(=O)Cn2nc3c(Sc4ccc(C)cc4C)nccn3c2=O)cc1 | -3.31% | -11.72%
O=C(CSc1nnc2c(=O)n(-c3ccccc3)ccn12)Nc1ccc2c(c1)OCO2 | 8.51% | -2.5%
CCc1nnc2c(S(=O)(=O)N(Cc3ccccc3F)c3ccc(F)cc3)cccn12 | 1.79% | -1.76%
Cc1ccc(NC(=O)Cn2nc3c4cc(-c5ccc(C)c(C)c5)nn4ccn3c2=O)c(Cl)c1 | 9.28% | -1.41%
Cc1cccc(CN(c2ccc(Cl)cc2)S(=O)(=O)c2cccn3c(C)nnc23)c1 | 13.75% | 2.16%
Cc1ccc(CN(c2ccc(C(C)C)cc2)S(=O)(=O)c2cccn3c(C)nnc23)cc1 | 3.26% | -8.61%
O=C(Cn1nc2c(Oc3ccccc3)nc3ccccc3n2c1=O)Nc1ccc2c(c1)OCO2 | 13.59% | 2.6%
COc1ccc(CCn2c(=O)c3sccc3n3c(=O)n(Cc4ccccc4Cl)nc23)cc1OC | 1.03% | -4.64%
Cc1ccc(N(Cc2ccc(F)cc2)S(=O)(=O)c2ccc3nnc(C)n3c2)cc1 | 0.5% | -5.57%
Cc1cccc(CN(c2ccc(C(C)C)cc2)S(=O)(=O)c2cccn3c(C)nnc23)c1 | 5.76% | -1.18%
Cc1ccc(-c2ccc3nn(CC(=O)NC4CCCCC4)c(=O)n3n2)cc1C | 8.8% | 0.07%
COc1ccc(C)cc1NC(=O)Cn1nc2ccc(SC(C)(C)C)nn2c1=O | 2.65% | -6.39%

Compound | Inhibition (Staphylococcus aureus) | Inhibition (Escherichia coli)
COc1cc(NC(=O)Cn2nc3c4c5c(sc4ncn3c2=O)CCCC5)cc(OC)c1 | -0.84% | -8.54%
COc1cccc(Oc2nccn3c(=O)n(CC(=O)Nc4ccc(OC)c(Cl)c4)nc23)c1 | 8.12% | -5.35%
Cc1cccc(C)c1NC(=O)CSc1nnc2c3cc(-c4ccccc4)nn3ccn12 | -21.6% | -21.37%
Cc1ccc(-c2cc3c4nnc(SCC(=O)Nc5ccccc5Br)n4ccn3n2)cc1 | 1.85% | -3.11%
COc1cccc(CNC(=O)CSc2nnc3c4cc(-c5ccc(C)cc5)nn4ccn23)c1 | -18.93% | -18.15%
Cc1nnc2c(=O)n(CC(=O)Nc3ccc(Br)cc3)c3ccccc3n12 | -6.47% | 5.5%
Cc1cc(C)cc(NC(=O)Cn2nc3c(Sc4cccc(C)c4)nc4ccccc4n3c2=O)c1 | 1.17% | 2.96%
COc1ccc(NC(=O)Cn2nc3c4c5c(sc4ncn3c2=O)CCCC5)cc1 | 2.3% | -5.34%
O=c1c2nnc(SCc3ccccc3Cl)n2ccn1-c1ccc(F)c(F)c1 | 11.5% | -3.79%
Cc1ccc2c(c1)N(C(=O)Cn1nc3ccc(SC(C)(C)C)nn3c1=O)CCO2 | 10.2% | -0.14%
COc1ccc(-c2cc3c4nnc(CCC(=O)NCc5ccccc5Cl)n4ccn3n2)cc1 | 0.8% | -2.58%
COc1cccc(-n2ccn3c(SCC(=O)c4c[nH]c5ccc(OC)cc45)nnc3c2=O)c1 | 11.97% | -2.96%
Cc1cccc(Oc2nccn3c(=O)n(CC(=O)N4CCN(c5ccccc5F)CC4)nc23)c1C | -3.04% | -9.87%
O=C(Cn1nc2c(N3CCOCC3)nccn2c1=O)Nc1ccc2c(c1)OCO2 | 15.61% | 0.24%
Cc1cc2nn(CC(=O)Nc3ccc(F)c(F)c3)c(=O)n2c(Nc2ccc(C)c(F)c2)n1 | 7.73% | -3.04%
CCOc1ccc(-n2ccn3c(SCC(=O)c4ccc(C)cc4C)nnc3c2=O)cc1 | 6.78% | -6.14%
COc1ccc(N2CCN(C(=O)Cn3nc4ccc(-c5ccc(Cl)cc5)nn4c3=O)CC2)cc1 | 9.33% | -1.38%
O=C(CSc1nnc2c(=O)n(-c3ccc(Br)cc3)ccn12)Nc1cc(F)ccc1F | 11.71% | -2.54%
CC(C)CCNC(=O)Cn1nc2n(CC(C)C)c(=O)c3sccc3n2c1=O | 4.95% | -1.56%
O=C(Cn1nc2c3cc(-c4ccccc4)nn3ccn2c1=O)N1CCN(c2ccccc2F)CC1 | 4.61% | -0.58%
COc1ccc(NC(=O)CSc2nnc3c(=O)n(-c4ccccc4)ccn23)cc1OC | 9.52% | -7.32%
Cc1cc2nn(CC(=O)Nc3cc(F)ccc3F)c(=O)n2c(Nc2ccc(F)c(C)c2)n1 | -14.31% | 0.42%
